The results in this text go back to PubChem BioAssay AID1851 (National Center for Advancing Translational Sciences (NCATS), 2009).

SMILES strings stand for the structures. Out of some 16,000 compounds screened, about 5,100 (32%) were called active. Inconclusive results (about 25%) are left out. Calls come from the whole dose curve; as a rule, active = well fitted curve in the direction sought with a large enough effect; inconclusive = small, poorly fitted or top-dose-only effect, or effect the other way; inactive = no such curve, though single readings can be large or run the other way. The list shows a part of the results.
% is set by controls: 0 for no effect and ±100 for the full control effect.

For the assay, the target named is Cytochrome P450 3A4 (Homo sapiens) (UniProt P08684). The experiment in a line: Cytochrome panel assay with activity outcomes. Conditions: recombinant CYP, pro-luciferin dealkylation, luminescence, p450-cyp3a4; series mostly up to 57.1 µM.
Cytochrome P450 3A4 (Homo sapiens), sequence (P08684 whole entry, looked up): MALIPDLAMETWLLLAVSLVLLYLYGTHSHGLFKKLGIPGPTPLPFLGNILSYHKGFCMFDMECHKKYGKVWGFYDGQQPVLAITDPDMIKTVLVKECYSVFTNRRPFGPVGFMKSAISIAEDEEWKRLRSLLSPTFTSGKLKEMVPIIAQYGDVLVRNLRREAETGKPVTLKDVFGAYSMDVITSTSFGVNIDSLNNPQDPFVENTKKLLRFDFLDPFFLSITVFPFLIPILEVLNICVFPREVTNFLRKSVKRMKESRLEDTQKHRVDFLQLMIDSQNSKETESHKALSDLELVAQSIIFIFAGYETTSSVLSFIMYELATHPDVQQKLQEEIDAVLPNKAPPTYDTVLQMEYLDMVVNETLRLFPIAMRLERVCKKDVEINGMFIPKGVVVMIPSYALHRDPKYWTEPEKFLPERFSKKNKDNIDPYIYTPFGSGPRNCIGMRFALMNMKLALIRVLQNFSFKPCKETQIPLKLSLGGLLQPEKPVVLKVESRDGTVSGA
As to `COC(=O)Nc1nc2ccc(SC(C)C)cc2[nH]1`, the AC50 result was “inactive”.
On the same count and under the same terms, to `Cn1nc(C(F)(F)F)c(/C=N/OC(=O)c2ccccc2Cl)c1SCc1ccc(Cl)cc1` belongs 7.08 µM (active); to `CCCCc1ccc2nc(NC(=O)OC)[nH]c2c1`, “inactive”.
On the same count and under the same terms, to `CC(=O)NCCc1c(Cc2ccccc2)[nH]c2ccccc12` belongs 7.94 µM (active); to `Cn1cccc1C(=O)N1CCC2(CCN(Cc3ccccc3)CC2)CC1`, “inactive”.
Regarding `O=C1Nc2ccccc2/C1=N/c1sc2c(c1C(=O)NCCc1ccccc1)CCCC2`, the AC50 is 7.08 µM (active).
With `Cc1ccccc1-c1cc(NCc2cccnc2)ncn1`, the AC50 is 10 µM (active).
`CCOc1ccc(NC(=O)Cn2nnc(C(=O)NCc3ccccc3OC)c2N)cc1`: the AC50 was 11.2 µM (active).
Same read-out and setting: to `COc1ccc(NC(=O)c2cc(C(C)C)on2)cc1OC` belongs “inactive”.
For the compound `CC(=O)O[C@H]1CC[C@@]2(C)C(=CC[C@@H]3[C@H]4CC[C@@H]([C@H](C)C(=O)O)[C@]4(C)CC[C@H]32)C1`, the activity, negative = inhibition is 1.09% [at 11.4 µM] (inactive).
Turning to `C=CC1=C(C(=O)O)N2C(=O)[C@@H](NC(=O)/C(=N\OCC(=O)O)c3csc(N)n3)[C@@H]2SC1`, the AC50 result was “inactive”.
The same measure, in the same setting: to `N#C/C(=C\c1ccc(O)c(O)c1)C(=O)NCCc1ccccc1` belongs 3.98 µM (active).
In the case of `CN(C(=O)c1ccncc1)c1ccccc1`, the activity, negative = inhibition is -11.8% [at 11.4 µM] (inactive).
Regarding `O=C(c1cc(C(F)(F)F)cc(C(F)(F)F)c1)N1CCC2(CC1)CN(c1ccncc1)C2`, the AC50 result was “inactive”.
With `CC1CC2=C(NC(=S)NC2c2ccc(F)cc2)/C(=C/c2ccc(F)cc2)C1` (configuration not stated), the AC50 is 5.01 µM (active).
As to `Nc1ccc(-c2sc(N)nc2-c2ccccc2)cc1`, the AC50 is 10 µM (active).
Still for that read-out and setting: to `C/C(=N\OC(=O)c1ccccc1)c1cc(-c2ccc(Cl)cc2)no1` belongs “inactive”; to `CNCCc1ccccn1`, “inactive”; to `COc1ccc2[nH]cc(CCNc3ccnc(-c4c(C)noc4C)n3)c2c1`, 2.51 µM (active).
The same measure, in the same setting: the same measure for `NNC(=O)Cc1cccnc1`: 3.16 µM (active).
For the compound `CCOC(=O)N/N=C\c1ccc([N+](=O)[O-])o1`, the activity, negative = inhibition is -11.7% [at 2.29 µM] (inactive).
Still for that read-out and setting: to `CSc1ncnc2c1ncn2[C@@H]1O[C@@H](CO)[C@H](O)O[C@@H]1O` belongs -26.2% [at 11.4 µM] (inactive).
For `CCOc1ccc(C(=O)CN2CCN(S(=O)(=O)c3ccc(F)cc3)CC2)cc1`, the AC50 was 6.31 µM (active).
Same read-out and setting: to `NCCS(=O)O` belongs “inactive”.
With `Cc1cccc(OCCn2c(-c3ccco3)nc3ccccc32)c1`, the AC50 was 10 µM (active).
Consider `Cc1nonc1NC(=O)OCCN1CCOC1=O`, for which the AC50 result is “inactive”.
On the same count and under the same terms, to `Cc1ccc(C)n1C(Cc1ccccc1)C(=O)O` (configuration not stated) belongs “inactive”; to `Cc1ccc2nc(Cc3ccc(N)cc3)[nH]c2c1`, 1.78 µM (active).
`Cc1ccc(OC(=O)c2ccc(N3CCOCC3)c([N+](=O)[O-])c2)cc1`: the AC50 result was “inactive”.
The same measure, in the same setting: to `O=C1/C(=C\c2ccc(Br)o2)SC(=Nc2ccccc2)N1c1ccccc1` belongs “inactive”; to `C[N+](C)(C)CCCCCCCCCC[N+](C)(C)C`, “inactive”.
With `COCCCNCCCCOc1c(Cl)cc(C)cc1Br`, the activity, negative = inhibition was -14.4% [at 2.29 µM] (inactive).
As for `C[N+](C)(C)c1nc(N)nc2c1ncn2[C@H]1O[C@@H](CO)[C@@H](O)[C@H]1O`, the activity, negative = inhibition is 16.1% [at 11.4 µM] (inactive).
As to `Cc1cc(C(C)(C)C)cc(CNC2CCCCC2)c1O`, the activity, negative = inhibition is -20.7% [at 11.4 µM] (inactive).
The same measure, in the same setting: the same measure for `Cc1sc2ccccc2[n+]1CCC(=O)O`: -6.82% [at 11.4 µM] (inactive).
As for `COc1cccc(NC(=O)COC(=O)c2nc3nccc(C)n3n2)c1`, the AC50 entry was “inactive”.
Turning to `COc1ccc(C(=O)NC(=S)NNC(=O)CCc2ccccc2)cc1`, the AC50 was 11.2 µM (active).
As for `CCCCN(c1ccccc1)c1ncnc2c1cnn2C`, the activity, negative = inhibition is -28% [at 11.4 µM] (inactive).
As to `Nc1ccc(C(=O)NCC(=O)O)cc1`, the AC50 entry is “inactive”.
Consider `C[C@@H](C(=O)Nc1ccc2ccccc2c1)[C@H]1C[C@]1(C)[C@H](NS(=O)(=O)c1ccc2ccccc2c1)c1ccccc1`, for which the AC50 is 7.94 µM (active).
For `Cc1cc(C(C)(C)CC(C)(C)C)ccc1OCCOCC[N+](C)(C)Cc1ccccc1`, the activity, negative = inhibition is -26% [at 25.6 µM] (inactive).
Turning to `C[C@@](N)(Cc1c[nH]c2ccccc12)C(=O)O`, the activity, negative = inhibition was -19.3% [at 11.4 µM] (inactive).
Take `Cc1cccc(C)c1OC[C@H](C)N`: the activity, negative = inhibition is -12.4% [at 25.6 µM] (inactive).
For `Cc1cccc(-c2c3c(=O)n(C)c(=O)n(C)c3cn2C2CCCCC2)c1`, the concentration at half-maximal activity (AC50) was 7.94 µM (active).
On the same count and under the same terms, the same measure for `O=C(N/N=C1/C[C@@H](O)[C@@H](O)[C@@H]2[C@@H]3C(=O)N(Cc4ccc5c(c4)OCO5)C(=O)[C@H]3CC[C@@H]12)OCc1ccccc1`: 1.26 µM (active).
Consider `O=C(Cc1ccccc1)NC(NC(=S)Nc1cc(Cl)ccc1Cl)C(Cl)(Cl)Cl` (configuration not stated), for which the AC50 was 4.47 µM (active).
`Cn1cnc([N+](=O)[O-])c1Sc1nc(N)nc2c1ncn2[C@H]1C[C@H](O)[C@@H](CO)O1`: the activity, negative = inhibition is -4.33% [at 11.4 µM] (inactive).
Turning to `CC(C)(C)c1ccc(C(=O)N2CCC(C(=O)NCCC3=CCCCC3)CC2)cc1`, the activity, negative = inhibition is -5.78% [at 2.29 µM] (inactive).
Take `O=C(O)CCSC1=NCCN1`: the activity, negative = inhibition was -3.67% [at 11.4 µM] (inactive).
For the compound `c1ccc(CCCNc2nnnc3ccccc23)cc1`, the activity, negative = inhibition is -29.6% [at 11.4 µM] (inactive).
Turning to `S=C(NCc1ccccn1)Nc1cccc(Cl)c1`, the AC50 is 10 µM (active).
On the same count and under the same terms, the same measure for `COc1cc(/C=C\C(=O)N2CCC=CC2=O)cc(OC)c1OC`: “inactive”.
As for `CN(Cc1ccco1)c1cc(-c2cccnc2)ncn1`, the AC50 was 3.16 µM (active).
The same measure, in the same setting: the same measure for `CCOC(=O)c1sc2nc(CC(=O)OC)nc(NCc3ccc(F)cc3)c2c1C`: 4.47 µM (active); for `COc1ccc2[nH]cc(CCNc3ccnc(-c4ccc5c(c4)OCO5)n3)c2c1`: 2.51 µM (active).
On to `NCc1ccccc1CC(=O)N[C@@H]1C(=O)N2C(C(=O)O)=C(CSc3nnnn3CC(=O)O)CS[C@@H]12`, for which the activity, negative = inhibition was -2.75% [at 25.6 µM] (inactive).
With `OCCNc1ncnc2c1ncn2[C@@H]1O[C@@H](CO)[C@H](O)[C@@H]1O`, the activity, negative = inhibition is -9.88% [at 11.4 µM] (inactive).
For `CC(=O)c1ccc(NC(=O)C2(c3ccccc3)CCOCC2)cc1`, the AC50 entry was “inactive”.
`CN(C)c1ccc(-c2cncnc2-n2ccnc2)cc1`: the AC50 was 2.51 µM (active).
Still for that read-out and setting: the same measure for `CC(C)NC(=O)N1CCCC2(CCN(C(=O)c3ccncc3)CC2)C1`: 15.8 µM (active); for `N#Cc1cccc(-c2cncnc2-n2ccnc2)c1`: 2.51 µM (active).
For the compound `COc1cc2c(cc1OC)-c1cc3ccc(OC)c(OC)c3c[n+]1CC2`, the activity, negative = inhibition is -16.2% [at 25.6 µM] (inactive).
For the compound `Cn1cc(C(=O)OCC2CCN(CCNS(C)(=O)=O)CC2)c2ccccc21`, the AC50 entry was “inactive”.
On the same count and under the same terms, to `O=C(NNC(=O)c1ccccc1-n1cccc1)c1ccc(Cl)c(Cl)c1` belongs 15.8 µM (active); to `COc1cc2c(cc1OC)C(c1ccc(N)cc1)=NNC(=O)C2`, 12.6 µM (active).
Same read-out and setting: the same measure for `COc1cccc(Cn2c(=O)cnc3cnc(OC)nc32)c1`: 10 µM (active); for `Cc1cc(NC(=O)C2=C(O)c3ccccc3S(=O)(=O)N2C)no1`: “inactive”.
Regarding `COc1ccccc1CNc1ncnc2ccc(-c3ccc4c(c3)OCO4)cc12`, the AC50 is 1.26 µM (active).
Regarding `CCN(CCO)Cc1csc2cccc(Br)c12`, the AC50 result is “inactive”.
Turning to `N[C@@H](Cc1ccc(O)c(O)c1)C(=O)O`, the AC50 result is “inactive”.
On to `NC(=O)c1csc(-c2ccc(CO)o2)n1`, for which the activity, negative = inhibition is -8.17% [at 11.4 µM] (inactive).
On the same count and under the same terms, the same measure for `O=C(O)[C@@H]1Cc2c([nH]c3ccccc23)[C@@H](CCCCO)N1`: 1.47% [at 11.4 µM] (inactive).
Consider `O=C(/C(=C/c1ccc(Cl)cc1)c1nc2ccccc2[nH]1)c1ccccc1`, for which the concentration at half-maximal activity (AC50) is 3.55 µM (active).
In the case of `Cc1ccccc1-c1cc(C(=O)Nc2nc3c(s2)CCCC3)c2ccccc2n1`, the AC50 is 3.16 µM (active).
`Cc1ccc(-c2ccc(/C=N/N3C(=O)C4C5C=CC(C6CC56)C4C3=O)o2)c([N+](=O)[O-])c1` (configuration not stated): the AC50 is 2.24 µM (active).
As to `Cc1noc(C)c1-c1nc(N2CCOCC2)c2ccccc2n1`, the AC50 was 6.31 µM (active).
The same measure, in the same setting: the same measure for `CN(C)c1ccc(/C=C2/C(=O)N(c3ccc([N+](=O)[O-])cc3)N=C2N2CCOCC2)cc1`: “inactive”.
In the case of `Cc1c(C(=O)N2CCCCCC2)nnn1-c1nonc1N`, the AC50 is 11.2 µM (active).
The same measure, in the same setting: the same measure for `COc1ccc(NC2=NCC(=O)N2Cc2cccs2)cc1`: 14.1 µM (active).
`N#Cc1c(-c2cccs2)nc(SCC(=O)c2cccs2)[nH]c1=O`: the activity, negative = inhibition is -3.29% [at 2.29 µM] (inactive).
`C=CC[C@@H]1C=C[C@H](O/N=C(\C)CCN2CCc3nc(CC)c(CC)cc3C2)[C@H](CO)O1`: the activity, negative = inhibition was -75.9% [at 11.4 µM] (inactive).
With `CC(C)CN1CCC2(CC1)CCN(C(=O)c1cc(C(F)(F)F)cc(C(F)(F)F)c1)CC2`, the AC50 result was “inactive”.
Same read-out and setting: to `C=CC[C@@H]1C=C[C@H](O/N=C(\C)CCN2CCc3nc(-c4ccccc4)c(-c4ccccc4)cc3C2)[C@H](CO)O1` belongs 3.98 µM (active).
For the compound `CC[N+](CC)(CC)CC[C@](O)(c1ccccc1)C1CCCCC1`, the AC50 entry is “inactive”.
Take `Cc1cccc(CNc2ncncc2-c2cccc(C#N)c2)c1`: the AC50 is 0.2 µM (active).
In the case of `CCCCOc1ccc(CN2CCC(O)CC2)cc1`, the AC50 result was “inactive”.
Same read-out and setting: the same measure for `CC(C)NC[C@@H](O)COc1ccc(COCCOC(C)C)cc1`: “inactive”.
